Results as given in PubChem BioAssay AID434970 (Sanford-Burnham Center for Chemical Genomics, 2010).
Out of some 11,000 compounds screened, about 310 (2.8%) were called active. No stated cut-off is given here; in the data, active means activity change below about -85%; inactive means the rest. Only a selection was taken, and actives are over-represented in it overall.

What follows are molecules tested on intestinal alkaline phosphatase [Mus musculus] (assay: activators of mouse IAP, confirmation, biochemical, luminescence, single concentration (AID 434970)). Conditions: purified mouse IAP, CDP-Star luminescence, 30 min, at 10 µM; activation factor: measured here: IAP activation factor, stronger effect = higher value; activity change, negative = activation: stronger effect = lower value.

SMILES | activation factor | activity change, negative = activation
COc1ccc(C2C(C(=O)N3CCCC3)c3cc(OC)c(OC)cc3C(=O)N2C)cc1 (centres undefined) | 0.989 | 1.1% (inactive)
Cn1c(-c2ccc(F)cc2)cnc1NCc1cccc(F)c1 | 0.905 | 9.55% (inactive)
Cc1onc(-c2ccccc2)c1C(=O)NCc1cccs1 | 1.01 | -0.85% (inactive)
COc1cc(NC(=O)c2ccccc2)cc(OC)c1 | 0.99 | 0.95% (inactive)
O=C(Nc1ccc(Cl)cc1F)c1cc(S(=O)(=O)N2CCCCC2)ccc1F | 1.11 | -11.5% (inactive)
CCc1cccc(CN2CCC(CNC(=O)Nc3ccc(Cl)cc3)CC2)c1 | 1.68 | -67.9% (inactive)
COc1cccc(N=c2oc3ccc(OC)cc3cc2-c2nc3ccccc3[nH]2)c1 | 1.03 | -2.7% (inactive)
COC(=O)CC1C(=O)NCCN1C(=O)Nc1ccccc1 (centres undefined) | 0.938 | 6.25% (inactive)
COc1ccc(OC)c(S(=O)(=O)n2ccnc2C)c1 | 0.998 | 0.15% (inactive)
C[C@]12c3[nH]c4cc(-c5ccco5)ccc4c3CCN1C(=O)[C@@H](CC(=O)NCCN1CCOCC1)C[C@@H]2C(=O)N1CCOCC1 | 0.997 | 0.25% (inactive)
COC(=O)c1cccc(NC(=O)Nc2ccc(Cl)c(Cl)c2)c1 | 1.89 | -88.6% (inactive)
CCOC(=O)C1=C(C)N(C[C@@H]2CC[C@@H](Cc3ccc(-c4ccccc4)cc3)O2)C(=O)NC1c1ccc(-c2ccccc2)cc1 (some centres undefined) | 1.12 | -12.1% (inactive)
O=C1/C(=C/c2ccco2)CCc2ccccc21 | 1.04 | -4% (inactive)
C#CCOCCOCCOCCNc1nc(N2CCN(C(=O)CCCCCCCCCCNC(=O)[C@H](CCCCN)n3cc(CCCC(=O)O)nn3)CC2)nc(N2CCN(C(=O)CCCCCCCCCCNC(=O)[C@H](CCCN=C(N)N)n3cc(C[C@@H](C)CC)nn3)CC2)n1 | 2.67 | -167% (active)
Cc1cc(C)cc(NC(=O)NCC2CCN(Cc3cc(C)ccc3C)CC2)c1 | 2.32 | -132% (active)
O=C(Nc1cccc(-c2cccc(Cl)c2)c1)C1CCN(Cc2ccon2)CC1 | 1.73 | -73.1% (active)
COCCN(C(=O)C(F)(F)F)C(C(=O)NC1CCCCC1)c1ccco1 (centres undefined) | 0.978 | 2.15% (inactive)
Cc1ccc(NC(=O)NC2CCCCCCC2)cc1C | 2.56 | -156% (active)
Cc1n[nH]c(C)c1S(=O)(=O)N1CCCC(C(=O)N2CCc3ccccc32)C1 (centres undefined) | 0.946 | 5.45% (inactive)
O=C(CSc1ncn[nH]1)NCCc1ccccc1 | 1.1 | -10.3% (inactive)
COc1cccc(C(C)NC(=O)Nc2cccc(C(F)(F)F)c2)c1 (centres undefined) | 3.84 | -284% (active)
O=C(NCCOc1ccccc1F)Nc1ccc(Br)cc1 | 1.46 | -45.9% (inactive)
Cc1[nH]c2ccccc2c1C(=O)COC(=O)C1CC(=O)N(Cc2ccco2)C1 (centres undefined) | 1.14 | -13.6% (inactive)
CCCN(/C=N/c1sc2c(c1C#N)CCCCC2)CCC | 0.953 | 4.7% (inactive)
Cc1cccc(N2O[C@H]3C=CC2CCCC3)n1 | 1.02 | -2.2% (inactive)
CCC1(COC(=O)Nc2cccc(Cl)c2)COC1 | 1.16 | -16.4% (inactive)

SMILES | activation factor | activity change, negative = activation
CCOC(=O)C1=CNS(=O)(=O)NC1c1ccc(C)cc1 (centres undefined) | 0.96 | 4.05% (inactive)
CCOc1ccc(OCCCN(C)C)cc1 | 0.976 | 2.4% (inactive)
C#CCOCCOCCOCCNc1nc(N2CCN(C(=O)CCCCCCCCCCNC(=O)[C@H](CCCCN)n3cc(C)nn3)CC2)nc(N2CCN(C(=O)CCCCCCCCCCNC(=O)[C@H](CCCN=C(N)N)n3cc(C[C@@H](C)CC)nn3)CC2)n1 | 3.95 | -295% (active)
COc1cccc(-n2c(SCC(=O)Nc3nccs3)nnc2-c2ccoc2C)c1 | 0.982 | 1.8% (inactive)
CCc1ccc(NC(=O)NCC2CCN(Cc3cccc(Cl)c3)CC2)cc1 | 2.2 | -120% (active)
Cc1nc(CC(=O)Nc2nc(-c3ccccc3)cs2)cs1 | 0.961 | 3.9% (inactive)
S=C(NCCC(c1ccccc1)c1ccccc1)Nc1ccccc1Cl | 1.84 | -84.1% (inactive)
C1CN(c2nc3nonc3n3nnnc23)CCO1 | 0.972 | 2.75% (inactive)
O=C(Cn1cc(C(=O)C2CC2)c2ccccc21)NCC1CCCO1 (centres undefined) | 0.944 | 5.6% (inactive)
CCOC(=O)CN1C(=O)/C(=C2\SC(=S)N(NC(=O)c3cccnc3)C2=O)c2ccccc21 | 0.472 | 52.8% (inactive)
COc1ccc(Nc2nc(-c3cccs3)cs2)cc1 | 0.881 | 11.9% (inactive)
O=C(Nc1ccccc1)Nc1ccc(-n2ccc(C(F)(F)F)n2)cc1 | 1.6 | -60% (inactive)
CN(C)S(=O)(=O)Oc1cccc(C(=O)Nc2ccc(Cl)cc2)c1 | 0.992 | 0.85% (inactive)
COc1ccc2[nH]c3c(N4CC(C)OC(C)C4)ncnc3c2c1 (centres undefined) | 1.17 | -17.4% (inactive)
Cc1cc(C)cc(NC(=O)NC2CCN(CC(=O)Nc3cccc(Cl)c3C)CC2)c1 | 1.68 | -68.1% (inactive)
CC(=O)c1ccc(NC(=O)Nc2ccc3c(c2)N(C)C(=O)CS3)cc1 | 1.28 | -28.4% (inactive)
COc1ccc(Cl)cc1NC(=O)CCc1ccccc1 | 0.97 | 3% (inactive)
Cc1ccc(C(=O)O)cc1S(=O)(=O)N1CCSCC1 | 0.916 | 8.35% (inactive)
COc1ccc(C2NCCO2)cc1OC (centres undefined) | 0.954 | 4.65% (inactive)
Cc1cc(C)nc(SCC(=O)c2ccc([N+](=O)[O-])cc2)n1 | 0.867 | 13.3% (inactive)
C[C@H](CO)N1C[C@H](C)[C@@H](CN(C)S(=O)(=O)c2ccc(F)cc2)Oc2ccc(NC(=O)NC3CCCCC3)cc2C1=O | 2.2 | -120% (active)
Cc1oc(-c2ccccc2F)nc1CN1CCC(C(=O)NC2CCCc3ccccc32)CC1 (centres undefined) | 1.12 | -12.4% (inactive)
Cc1ccc(S(=O)(=O)N(C)C[C@H]2Oc3c(NC(=O)Nc4cccc5ccccc45)cccc3C(=O)N([C@@H](C)CO)C[C@@H]2C)cc1 | 3.14 | -214% (active)
O=C(Nc1ccccc1)Nc1csc2ccccc12 | 2.08 | -108% (active)
C[C@H](CO)N1C[C@H](C)[C@H](CN(C)S(=O)(=O)c2ccccc2)Oc2ccc(NC(=O)NC3CCCCC3)cc2CC1=O | 1.71 | -71.4% (inactive)
CN(c1cccc(NC(=O)Nc2ccc(Cl)cc2)c1)S(C)(=O)=O | 1.91 | -91.2% (inactive)

SMILES | activation factor | activity change, negative = activation
COCCN(CC(=O)NCc1ccc2c(c1)OCO2)C(=O)CCC(=O)Nc1nccs1 | 0.99 | 1% (inactive)
CCOC(=O)c1ccc(NC(=O)NCCc2ccccc2OC)cc1 | 2.01 | -101% (active)
CCOc1ccc(C2N(c3cc(C)on3)C(=O)C3CCCN32)cc1OC (centres undefined) | 1.05 | -5.3% (inactive)
Cc1cccc(NC(=O)NC(C)CCc2ccccc2)c1 (centres undefined) | 2.83 | -183% (active)
O=C(NCCCn1ccnc1)Nc1cccc(Cl)c1 | 1.23 | -23.4% (inactive)
S=C(NCc1ccc(Cl)cc1Cl)Nc1ccccc1 | 1.41 | -41% (inactive)
O=C(NCC1CC1)C1CCCN(S(=O)(=O)c2ccc(-n3cnnn3)cc2)C1 (centres undefined) | 1.01 | -0.9% (inactive)
CCOC(=O)C1=CN(Cc2cccc(F)c2)S(=O)(=O)NC1c1ccc(F)c(Cl)c1 (centres undefined) | 0.881 | 11.9% (inactive)
C[C@H](CO)N1C[C@H](C)[C@@H](CN(C)C(=O)Nc2ccccc2)Oc2ccc(NC(=O)NC3CCCCC3)cc2C1=O | 1.47 | -46.7% (inactive)
O=C(Nc1ccc(Cl)cc1)NC1CCCCC1Cc1ccco1 (centres undefined) | 2.11 | -111% (active)
COC(=O)[C@H](CCSC)NC(=O)Cn1cnc(C(=O)Nc2ccc(C)c(C)c2)n1 | 0.956 | 4.35% (inactive)
O=C1CN(c2ccccc2F)C(=O)CN1c1ccccc1F | 1.01 | -1.1% (inactive)
CCOC(=O)Cc1cc(=O)n(-c2nc3ccccc3s2)[nH]1 | 0.806 | 19.4% (inactive)
Cc1ccc(S(=O)(=O)N(C)C[C@@H]2Oc3ccc(NC(=O)Nc4cccc5ccccc45)cc3C(=O)N([C@H](C)CO)C[C@H]2C)cc1 | 2.13 | -113% (active)
CCOCCCNC(=O)C(C)NS(=O)(=O)c1ccc(C)cc1 (centres undefined) | 0.903 | 9.65% (inactive)
O=C(Nc1ccc(F)cc1)Nc1csc2ccccc12 | 1.94 | -93.7% (inactive)
C#CCOCCOCCOCCNc1nc(N2CCN(C(=O)CCCCCCCCCCNC(=O)Cn3cc(C[C@@H](C)O)nn3)CC2)nc(N2CCN(C(=O)CCCCCCCCCCNC(=O)[C@@H]([C@H](C)CC)n3cc(CCCCCN)nn3)CC2)n1 | 5.59 | -459% (active)
CCC(C)OC(=O)C1=C(C)NC2=C(C(=O)C(C(=O)OC)C(C)C2)C1c1ccc(N(C)C)cc1 (centres undefined) | 1.06 | -6.35% (inactive)
CN1CCN(c2ccc(Cl)cc2NC(=O)c2ccc(S(=O)(=O)N3CCCCCC3)cc2)CC1 | 0.982 | 1.75% (inactive)
Cc1ccc(NCc2nnc(SCC(N)=O)n2CC2CCCO2)c(C)c1 (centres undefined) | 1.09 | -9.4% (inactive)
NC(=O)NC[C@@H]1CC[C@@H](Cc2ccc(-c3ccccc3)cc2)O1 | 1.01 | -0.6% (inactive)
O=C(CSc1nnc(Cn2nnc3ccccc32)o1)Nc1ccc(Cl)cc1 | 0.985 | 1.5% (inactive)
Cc1nnc(SCCC(C)C)[nH]c1=O | 1.13 | -12.6% (inactive)
S=C(NCc1ccccc1)NC1CCSc2ccccc21 (centres undefined) | 2.51 | -151% (active)
O=C(NCc1ccccc1)NC1(C(=O)N2CCCC2)CCCCC1 | 0.94 | 6% (inactive)
